Source: PubChem
Hits are enriched below; roughly 1.8% of the tested compounds scored in any of these assays.
PriA SSB inh – inhibitors of Klebsiella pneumoniae PriA binding to SSB C-terminal tail, primary screen, biochemical, AlphaScreen; 430,000 tested, 0.6% active; inhibition, % at 33 µM; AlphaScreen SSBct-PriA binding, biotinylated peptide; in the data active = inhibition mostly above about 37%, no sharp cut-off; inactive = mostly below about 20%;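 note: plate controls were negative control peptide for no effect and reference peptide for full effect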
PrPC TRFRET – inhibitors of human cell surface prion protein PrPC, primary screen, cell-based, TR-FRET; TR-FRET read-out; AID 720596, 2013; 370,000 tested, 0.43% active; Major prion protein (Homo sapiens), P04156; inhibition, % at 13.8 µM; in the data active = inhibition above about 24%; note: 0% = median of the test wells and 100% = reference compound wells
PrP UTR inh – inhibition of PrP 5' UTR reporter expression; cell-based PrP 5' UTR mRNA reporter, plate reader; inhibition, % (no concentration beside the values); 340,000 tested, 0.35% active; in the data active = inhibition above about 52%; note: 0 = median of the neutral control wells
MazEF act – activators of E. coli MazEF toxin-antitoxin RNase, primary screen, biochemical, fluorescence, uHTS; Endoribonuclease toxin MazF (Escherichia coli (strain K12)), P0AE70; FAM/BHQ RNA-DNA oligo cleavage fluorescence, 5 h; activation, % at 20 µM; 350,000 tested, 0.32% active; AID 504720, 2011; in the data active = activation above about 50%
Target sequence (P0AE70 whole entry, looked up): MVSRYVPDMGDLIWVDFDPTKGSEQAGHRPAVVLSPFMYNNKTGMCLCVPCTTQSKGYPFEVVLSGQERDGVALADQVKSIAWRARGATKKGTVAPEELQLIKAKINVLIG
PfHsp40 rescue – rescue of yeast from PfHsp40 toxicity, primary screen, S. cerevisiae, ATP luminescence | AID 504582, 2011 | 340,000 tested, 0.68% active | growth rescue, % at 12.5 µM | S. cerevisiae expressing PfHsp40, growth rescue; in the data active = growth rescue above about 28%, passing the limit was not always enough;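 note: yeast W303a lacking pdr1 and pdr3 grown in galactose medium; growth measured after three days at 30 °C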
Numbers without * were called inactive; i = inactive; · = no result shown; + = active, no number; ! = not confirmed by another sample.

SMILES	PriA SSB inh	PrPC TRFRET	PrP UTR inh	MazEF act	PfHsp40 rescue
CN1/C(=C/c2cccc[n+]2CCO)Sc2ccccc21	-15	-12	4	-32	-1
O=c1[nH]c2cc3c(cc2cc1CN(Cc1cccnc1)Cc1nnnn1Cc1ccco1)OCCO3	2	3	·	54*	0
Cc1ccc(NC(=O)c2ccc(NCC3CCCO3)c([N+](=O)[O-])c2)cc1Cl (stereo not given)	-6	5	-20	267*	1
CCCC(=O)NC(c1ccccc1OC)c1ccc2cccnc2c1O (stereo not given)	1	·	30	12	374*
CCC(=O)N(C1=C(NC)C(=O)c2ccccc2C1=O)C(C)C	6	-44	-29	4	0
CSc1ccc(CC(=O)N2CCC(Oc3nc4c(F)cc(F)cc4s3)CC2)cc1	2	·	·	·	·
CCN(CC)CCCN1C(=O)C(=O)C(=C(O)c2ccc3c(c2)OCCO3)C1c1ccco1 (stereo not given)	-12	·	·	·	·
Cc1ccc(C2C(C(=O)c3ccco3)=C(O)C(=O)N2c2ncccn2)cc1 (stereo not given)	3	-2	-9	-2	1
Cc1nc(N2CCN(C(=O)c3ccco3)CC2)c2c3c(sc2n1)CC(C)CC3 (stereo not given)	13	20	-25	-2	192*
O=S(=O)(NCC(c1ccco1)N1CCc2ccccc21)c1ccccc1 (stereo not given)	25*!	3	-4	-2	-1
O=S(=O)(Cc1ccco1)C1CCN(S(=O)(=O)CCCOc2ccccc2)CC1	87*	·	·	·	·
CC=CC(C)=CC(C)C(=O)CC(O)CC1CC(=O)NC(=O)C1 (stereo not given)	·	46*	·	3	·
COc1ccc(NC(=O)Nc2ccc3nc(C)n(-c4ccccc4)c(=O)c3c2)cc1OC	-3	·	·	·	·
COc1ccccc1C(=O)Nc1sc2c(c1C(N)=O)CCCC2	6	-8	-45	-22	-1
N#Cc1nc(-c2ccc(Cl)cc2)oc1N1CCCCCC1	59*	·	·	·	·
Brc1ccc(-c2cn3nc4c(nc3n2)CCCC4)cc1	-3	-9	41	-39	-2
Cc1ccc(-n2ccnc2N2CCN(C(=O)COc3ccccc3)CC2)cc1	68	·	·	·	·
O=C1c2ccccc2NC(c2ccc(-c3ccc(F)cc3)o2)N1O (stereo not given)	-4	7	-74	3	168*
CCOC(=O)C(NCc1ccccc1)(NC(=O)c1ccccc1)C(F)(F)F (stereo not given)	-12	-5	-4	4	0
CCCCCn1c(NS(=O)(=O)c2ccc(F)cc2)c(C(=O)OCC)c2nc3ccccc3nc21	55*	·	·	·	·
Cc1ccc(-c2nnc(CSc3nc4cc5c(cc4cc3C)OCO5)o2)cc1	-10	3	1	437*	0
Nc1ccc(O)c2c1C(=O)c1ccccc1C2=O	35	-49	-12	-136	4
Cc1cc(C(=O)CSc2nncn2C)c(C)n1-c1ccccc1	8	3	-78	57*	8
CCOc1ccccc1/C=N/Nc1ccc(S(=O)(=O)Nc2ccccc2OC)cc1[N+](=O)[O-]	i	·	·	·	·
Cc1cccc(C)c1N=Nc1c(C)cc(O)cc1C	61	1	-8	-2	782*
CC[C@@H](C(=O)[C@@H](C)[C@@H](O)[C@H](C)[C@@H]1O[C@@H]([C@@H](CC)C(=O)O)CC[C@@H]1C)[C@H]1O[C@]2(C=C[C@@H](O)[C@]3(CC[C@@](C)([C@H]4CC[C@](O)(CC)[C@H](C)O4)O3)O2)[C@H](C)C[C@@H]1C	1	70*	0	6	220*
CCc1nc2ccccc2c(C(=O)OCC(=O)Nc2ccc(S(=O)(=O)N3CCOCC3)cc2)c1C	13	1	-8	-6	1
CCN1/C(=C/C=C/C=C/C=C/c2sc3ccccc3[n+]2CC)Sc2ccccc21	·	-3	43	-25	-1
CC1CCN(c2ccc(-c3cccs3)nn2)CC1	3	-1	80*	7	-6
c1coc(-c2nc(-c3ccco3)c(-c3ccco3)nc2-c2ccco2)c1	43*	-11	-8	6	1
